Shown are actives, neighbours in structure and some others; about 19% of the full set was active somewhere.
HT1080-NT tox: qHTS for induction of synthetic lethality in tumor cells producing 2HG: qHTS for the HT-1080-NT fibrosarcoma cell line | HT-1080-NT fibrosarcoma viability, CellTiter-Glo ATP luminescence, 48 h | Potency, µM (series often up to 46.1 µM), without a hit: at the highest dose activity, negative = less viability, most hits filed as cytotoxic | 360,000 compounds, 1.6% hits | AID 686970, 2013;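 further: NT is the 2HG producing partner of a matched IDH1 knockdown line; potency means the concentration at half of the fitted maximal effect; 0% = DMSO-treated cells and -100% = media-only wells without cells; nearly all actives have a fitted effect of over 55% in size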
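Viability of the 2HG-overproducing fibrosarcoma line after 48 hours of compound exposure at 37 degrees C was determined by luminescence with CellTiter-Glo, and concentration-effect curves were then fitted and categorized.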
IL-1B inflam inh: qHTS for Inhibitors of Inflammasome Signaling: IL-1-beta AlphaLISA Primary Screen; THP-1 LPS/ATP IL-1B secretion, AlphaLISA, 16 h; active compounds read low; activity change, % at 57.5 µM; 360,000 compounds, 4.7% hits; in the data active means activity change below about -50%; inconclusive means mostly about -30% to -49%
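THP-1 cells pretreated 1 hr with compounds (up to 57.5 uM final), then stimulated with LPS (250 ng/mL final) plus ATP (1.25 mM final); secreted IL-1B measured by AlphaLISA after 16 hr, decreased signal indicating inhibition.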
TDP1 cell CPT: qHTS for Inhibitors of human tyrosyl-DNA phosphodiesterase 1 (TDP1): qHTS in cells in presence of CPT. chicken DT40 Tdp1-/-;hTDP1 cells + 20 nM CPT, ATP luminescence, 48 h. 420,000 compounds, 12% hits. Potency, µM (doses to about 46.2 µM), for the others: at the highest dose activity change, negative = growth inhibition, actives largely listed as inhibitors; further: potency means the concentration at half of the fitted maximal effect; nearly all actives have a fitted effect of over 55% in size
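Chicken DT40 Tdp1-/- cells stably complemented with human TDP1 were seeded at 400 cells/well in medium containing 20 nM camptothecin, exposed to pin-transferred compounds, and grown at 37 °C for at least 48 hr. Viability was read as ATP luminescence.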
HT1080 IDH1KD tx: qHTS for induction of synthetic lethality in tumor cells producing 2HG: qHTS for the HT-1080-IDH1KD cell line; 360,000 compounds, 2% hits; Potency, µM (top dose mostly 46.1 µM), for inactives: at the top dose activity, negative = toxicity, usual class: cytotoxic; HT-1080 IDH1 knockdown viability, ATP luminescence, 48 h;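 further: potency means the concentration at half of the fitted maximal effect; 0% = DMSO wells and -100% = cell-free medium wells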
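Knockdown cells (IDH1KD HT-1080) received compounds 2 h after plating at 750 cells/well and were kept 48 h at 37 °C in 5% FBS RPMI. A CellTiter-Glo luminescence read gave % activity for curve fitting.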
DT40 TDP1 no CPT: qHTS for Inhibitors of human tyrosyl-DNA phosphodiesterase 1 (TDP1): qHTS in cells in absence of CPT; DT40 Tdp1-/- hTDP1 cells, no CPT, ATP luminescence, 48 h; Potency, µM (series often up to 46.2 µM), without a hit: top-dose activity change, negative = growth inhibition, actives largely listed as inhibitors; 420,000 compounds, 15% hits; AID 686978, 2013; further: potency means the concentration at half of the fitted maximal effect; nearly all actives have a fitted effect of over 55% in size
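No-CPT arm: Tdp1-/-;hTDP1 DT40 cells (400/well) plus compounds, incubated ≥48 hr at 37 °C. Readout CellTiter-Glo luminescence.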
An asterisk follows results filed as active; ? = inconclusive; . = no result given; [ ] = another dose, or the depositor's remark. Unless noted, the call rests on the fitted dose curve; in most records, active means well fitted curve in the direction sought with a large enough effect; inconclusive means small, poorly fitted or top-dose-only effect, or another doubt; inactive means no such curve, though single readings can be large; an effect the other way counts as inactive or inconclusive. Unless noted, on the % scale 0 is the no-effect control and ±100 the full control effect.

SMILES | HT1080-NT tox | IL-1B inflam inh | TDP1 cell CPT | HT1080 IDH1KD tx | DT40 TDP1 no CPT
CC(=O)c1cc(-c2ccccc2)n(CCC(=O)NC2CCCCC2)c1C | 8% | 2 | ? | 1% | ?
Cc1cccc(CNC(=O)c2cnn(-c3ncc(C)c(-c4ccc(F)cc4)n3)c2C)n1 | . | . | -2%[9.04 µM] | . | -25%
COc1ccc(NC(=O)c2cccc3ccccc23)cc1 | -26% | -7 | 18µM* | ? | 21µM*
Cc1ccn2c(=O)c(C(=O)NC(C)c3ccccc3)c(O)nc2c1 (stereo unspecified) | . | . | ? | . | 23µM*
O=C(COc1ccc(Cl)cc1)OCc1cc(=O)n2nc(C3CCCCC3)sc2n1 | . | . | -3% | . | -23%
COc1ccc(OC)c(NC(=O)CCc2c(C)nc3c(-c4ccccc4)c(C)nn3c2C)c1 | . | . | ? | . | 21µM*
CCOC(=O)N1CCC(NC(=O)C2CCN(C(=O)c3cc4sccc4n3CC)CC2)CC1 | 6% | 6 | ? | -1% | 16µM*
CC1CCCN(c2nc3c(c(=O)n(C)c(=O)n3C)n2CCSc2nc3ccccc3o2)C1 (stereo unspecified) | -1% | 16 | 23µM* | 0% | 21µM*
O=C(/C=C/c1cccc2ccccc12)N1CCOCC1 | -12% | -14 | 0% | 2% | -8%
Cc1ccc(S(=O)(=O)CCC(=O)NNC(=O)CN(C)S(=O)(=O)c2ccc(C)cc2)cc1 | -5% | -7 | 4% | 1% | -20%
Cc1ccc(-c2nc3nc(C)cc(N4CCN(c5cccc(C)c5C)CC4)n3n2)cc1 | . | . | 28% | . | -4%
CCOCCCn1c(=S)[nH]c2cc(C(=O)N3CCN(C4CCCCC4)CC3)ccc2c1=O | 2% | 6 | 23µM* | -1% | ?
CCc1nc2ccc(C(=O)Nc3ccc(Cl)c(Cl)c3)cn2c1N(C)Cc1ccc(OC)cc1 | ? | -61* | 16µM* | ? | ?
O=C(O)c1ccc(Sc2nnnn2-c2ccccc2)c([N+](=O)[O-])c1 | 20% | 0 | -2% | 8% | -4%
COc1cc(OC)cc(N2C(=O)N(Cc3ccc(C(C)(C)C)cc3)c3ccccc3S2(=O)=O)c1 | . | . | ? | . | 21µM*
C=C(C)Cn1c(SCC(=O)Nc2cccc(C)c2)nc2sc3c(c2c1=O)CCCC3 | . | . | 9.2µM* | . | 13µM*
COc1ccc(C(CCNCc2ccccc2)c2ccc(F)cc2)cc1 (stereo unspecified) | ? | -6 | ? | 16µM* | ?
CCNc1ncc2nc(C)c(=O)n(CCc3ccccc3)c2n1 | . | . | 7.3µM* | . | ?
Cc1ccc(S(=O)(=O)/N=C2\C=C(NS(=O)(=O)c3ccccc3)C(=O)c3ccccc32)cc1 | ? | 49 | 21µM* | ? | 26µM*
O=C(CCCc1nc2ccccc2s1)N1CCN(c2ccccc2F)CC1 | -1% | 91 | ? | -3% | -14%
c1cc(-c2cc3cc4c(cc3cn2)OCO4)cs1 | 5% | 27 | 15µM* | 1% | ?
COc1cc(CNCCO)cc(Cl)c1OCc1ccc(Cl)cc1Cl | 21µM* | -83* | ? | 16µM* | 21µM*
CC(C)N(Cc1ccccc1)S(=O)(=O)c1ccc(Cl)nc1 | 2% | -19 | 0% | 1% | ?
C#Cc1ccc(CN2CCCC(C(=O)Nc3ccccc3Oc3cccnc3)C2)cc1 (stereo unspecified) | -4% | ? | ? | -5% | ?
Cc1ccc(CCNC(=O)c2nn(C)c3c2CSc2ccccc2-3)cc1 | . | . | -24% | . | -13%
SMILES | HT1080-NT tox | IL-1B inflam inh | TDP1 cell CPT | HT1080 IDH1KD tx | DT40 TDP1 no CPT
CN(CC(=O)Nc1cccc(F)c1)C(=O)CSc1nc2ccccc2s1 | -1% | -2 | -12% | -2% | -26%
COc1ccc2c(c1)c(=O)c(S(=O)(=O)c1ccc(Cl)cc1)cn2C | . | . | -30% | . | ?
Cc1ccc(S(=O)(=O)N2CCCC2CNC(=O)C(=O)Nc2ccccc2)cc1 (stereo unspecified) | 0% | ? | 29µM* | 1% | ?
c1ccc(CCn2nnnc2C(c2cccnc2)N2CCN(c3ccccc3)CC2)cc1 (stereo unspecified) | -6% | -16 | 13µM* | -3% | 11µM*
Cc1ccc(C)c(Nc2nn3c(=O)c4ccc(C(=O)NCCc5ccccc5)cc4nc3s2)c1 | . | . | 3.7µM* | . | 8.2µM*
CN(C)C(CNC(=O)CCc1nc2cc(Cl)ccc2n(Cc2ccccc2)c1=O)c1ccccc1 (stereo unspecified) | -12% | -67* | ? | -16% | 16µM*
CN(Cc1ccccc1)C(=O)CN1C(=O)NC2(CCCCCCC2)C1=O | -1% | 0 | -15% | -2% | ?
COc1ccc(/C=C/c2ccc3cccc(O)c3n2)c(OC)c1OC | ? | -91* | 9.2µM* | ? | 10µM*
COc1ccc(-n2ccnc(NCCc3ccc(S(N)(=O)=O)cc3)c2=O)cc1Cl | . | . | -27% | . | ?
CCCCNc1c2c3c(cccc3n(C)c1=O)C(=O)c1ccccc1-2 | ? | 10 | ? | ? | 18µM*
COc1ccc(C(=O)Nc2ccc(NC(C)=O)cc2)cc1S(=O)(=O)N(C)Cc1ccccc1 | -5% | ? | -26% | -16% | ?
CCOC(=O)c1cccc(NC(=O)CSc2nc3cc4ccccc4cc3[nH]2)c1 | . | . | ? | . | 23µM*
c1ccc(-c2sc3ccccc3c2-c2ccc(OCCN3CCCC3)cc2)cc1 | ? | ? | 21µM* | -11% | 15µM*
COc1cccc(NC(=O)CN2C(=O)NC3(CCCc4ccccc43)C2=O)c1 (stereo unspecified) | -2% | -10 | -29% | 3% | 15%
CC(=O)N=c1nc(-c2ccccc2)n(-c2ccccc2)s1 | . | . | -10% | . | ?
COc1ccc(NC(=O)C2CCN(C3=NS(=O)(=O)C(c4ccc(C)c(C)c4)=C3C)CC2)cc1OC | . | . | 12% | . | 11%
COCCNC(=O)C1(C)CCCN(C(=O)c2ccc3snnc3c2)C1 (stereo unspecified) | 19% | -8 | 8% | 15% | 5%
COc1ccc(-c2csc(N(CCCN(C)C)C(=O)c3ccccc3C)n2)cc1 | ? | -76* | 3.7µM* | ? | 4.6µM*
